Measured values as given in PubChem BioAssay (NCI).
This is part of a sample that, as a whole, favours compounds with a hit. Of some 83,000 tested, about 20% had one in any assay.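 Step 1: grow cells in 96-well plates. Step 2: add test compound at a single concentration. Step 3: incubate 48 h. Step 4: record percent growth.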 Unmarked numbers belong to inactive results. Activity calls are given as the source filed them. The calls were made as follows: active = growth percent below 10; inactive = the rest.

test system: M14 melanoma; assay: NCI-60 one-dose screen, 48 h (100 = growth as untreated, 0 = no growth, -100 = all killed); details: 10 µM

Row | SMILES | growth
1 | CCc1ccc(-c2ccc(-n3nc(C)c4c(N)nc(Cc5ccccc5)nc43)cc2)cc1 | 30.3%
2 | O=[N+]([O-])c1ccc2ncccc2c1Cl | 49.5%
3 | Cc1ccc(-n2nnnc2N)c(C)c1 | 104%
4 | Oc1ccc(-c2[nH]c3ccccc3c2-c2nc3ccccc3o2)cc1 | 25.1%
5 | CCc1ccc(C2=NN(c3ccc(S(C)(=O)=O)cc3)C(=O)CC2)cc1 | 5.99% (active)
6 | COc1ccc(-c2nn(-c3cccc(Cl)c3)cc2-c2c(C#N)c(=O)n3[nH]c(-c4ccc(C)cc4)nc3c2C#N)cc1 | -10.9% (active)
7 | O=C1c2ccccc2C(=O)c2c1ccc(C(Br)Br)c2[N+](=O)[O-] | 36.6%
8 | CCOC(=O)CC(S(=O)(=O)c1ccccc1)S(=O)(=O)c1ccccc1 | 115%
9 | CC(=O)Nc1ccc(S(=O)(=O)c2ccnc3cc(Cl)ccc23)cc1 | 95.3%
10 | O=C(Nc1cc([N+](=O)[O-])c2[nH]c(=O)c3ccccc3c2c1)C(F)(F)F | 107%
11 | COc1cc2c(cc1NC(=O)C(F)(F)F)-c1ccc(NC(=O)C(F)(F)F)cc1C2 | 113%
12 | COc1ccc(/C(C#N)=C/c2cccc(OC)c2OC)cc1 | 86%
13 | C/C(=C/CCC(C)[C@@H]1CC[C@]2(C)C3=C(CC[C@@]12C)[C@@]1(C)CCC(=O)C(C)(C)[C@@H]1CC3)C(=O)O (stereo not given in full) | -76.8% (active)
14 | N#CC1=CC2CN(Cc3ccccc3)C1C1C(=O)N(c3ccccc3)C(=O)C21 (stereo not given) | 86.4%
15 | COC(=O)C1OC1c1cc([N+](=O)[O-])ccc1OC (stereo not given) | 95%
16 | O=c1cn[nH]c2ccc(Br)cc12 | 101%
17 | COc1cc(CNC(=O)C2CSC3(C)c4ccccc4C(=O)N23)cc(OC)c1OC (stereo not given) | 108%
18 | O=C1/C=C/[C@@H](O)[C@@H]2C[C@@H](O)C[C@H]2/C=C/CCC[C@H](C(F)(F)F)O1 | 13.4%
19 | O=C1CCn2c1c(O)c1ccccc1c2=O | 107%
20 | COc1ccc(/C(=N\N)C(=O)c2ccccc2)cc1 (tested in a mixture with another compound) | 124%

Row | SMILES | growth
21 | O=C(CCl)Nc1ccc(Cc2ccc(NC(=O)CCl)cc2)cc1 | -35.3% (active)
22 | CCOC(=O)C1=CSC2=NC3=C(CCC/C3=C\c3cc(OC)c(OC)c(OC)c3)C(c3cc(OC)c(OC)c(OC)c3)N12 (stereo not given) | 16.9%
23 | C=CCSC(CC)(CC)C(=O)NC | 103%
24 | CCN(CCCNc1cc2c(c(N)c1S(=O)(=O)O)C(=O)c1ccccc1C2=O)c1ccccc1 | 98.3%
25 | Cc1ccc(S(=O)(=O)N/N=C2\CCCc3ccccc32)cc1 | 118%
26 | COc1cc(-c2nn(-c3cccc(NC(=O)CCNc4ccc(N5CCOCC5)cc4)c3)cc2-c2ccncc2)ccc1Cl | 2.71% (active)
27 | COc1cc2c(cc1NC(=O)C(Cl)Cl)-c1ccc(NC(=O)C(Cl)Cl)cc1C2 | 69.8%
28 | OCC1OC2C(NC(=S)N2c2ccccc2)C(O)C1O (stereo not given) | 120%
29 | Cc1cc(O)ccc1C1=NN(c2ccc(S(C)(=O)=O)cc2)C(=O)CC1 | 49.2%
30 | Cc1c(Cl)cccc1NC(=O)CN1CCOCC1 | 94.9%
31 | O=C1c2ccccc2C(=O)c2c1ccc(C(Br)Br)c2Cl | 10.7%
32 | CC[C@@H](C(=O)[C@@H](C)[C@@H](O)[C@H](C)[C@@H]1O[C@@H]([C@@H](CC)C(=O)N(CC)CC)CC[C@@H]1C)C1O[C@]2(C=CC(=O)[C@]3(CC[C@@](C)([C@H]4CC[C@](O)(CC)[C@H](C)O4)O3)O2)[C@H](C)C[C@@H]1C (stereo not given in full) | 13.6%
33 | COc1cc(C(=O)n2nc(-c3cc(OC)c(OC)c(OC)c3)nc2N)cc(OC)c1OC | 89.9%
34 | COc1ccc(C(=O)N2C=Cc3ccccc3C2C#N)cc1 (stereo not given) | 116%
35 | COc1ccc(-c2nn(-c3cccc(Cl)c3)cc2-c2cc(-c3ccccc3)[nH]c(=O)c2C#N)cc1 | 32.5%
36 | CCOC(=O)C1C(C(=O)OCC)C2C(=O)C3C(C(=O)OCC)C(C(=O)OCC)C3C(=O)C12 (stereo not given) | 110%
37 | CC1=CC2C(C(O)CC3(C)C2CC(C)C32OCOC23COCO3)C2(C)C/C(=C/O)C(=O)C=C12 (stereo not given) | 18.7%
38 | CCN(CC)CCOc1cccc2c1C(=O)c1ccccc1C2=O | 94.4%
39 | Cc1c2cnccc2c(C)c2c1oc1ccccc12 | 81.6%
40 | O=C(Nc1ccc(NS(=O)(=O)c2ccc(F)cc2)cc1)C12CC3CC(CC(C3)C1)C2 | 96.6%
